A number with no mark means an inactive call. Inconclusive results are not listed. The source made the active and inactive calls. Unless noted, the call rests on the fitted dose curve; in most records, active means well fitted curve in the direction sought with a large enough effect in the repeat runs; inconclusive means weak or mixed curves; inactive means no such curve, though single readings can be large; an effect the other way counts as inactive or inconclusive.

Experiment [1] in a line: A CellTox Green Cytotoxicity Assay to monitor cytotoxicity in HepG2 cells - 24 hour (AID 1224878). Further: nearly all actives have a fitted effect of over 45% in size. Further: potency means the concentration at half of the fitted maximal effect. The gist of the method:
(§1)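 HepG2 cells, 600/well, preincubated 5 h with CellTox Green dye, then exposed to Tox21 compounds in DMSO at 37 C for up to 40 h. Dead-cell DNA fluorescence read at the indicated time point.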

Experiment [2] in a line: A CellTox Green Cytotoxicity Assay to monitor cytotoxicity in HepG2 cells - 40 hour (AID 1224879). Further: nearly all actives have a fitted effect of over 40% in size. Further: potency means the concentration at half of the fitted maximal effect. The method in brief:
as §1

The nature of experiment [3]: qHTS RealTime-Glo MT Cell Viability Assay in HEK293 cells - 0 hour (AID 1224880). Further: nearly all actives have a fitted effect of over 45% in size. Further: potency means the concentration at half of the fitted maximal effect. On activity change, negative = cytotoxicity: top concentration of the series differs between compounds. The method in brief: (§2)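 600 cells/well were plated with the nonlytic NanoLuc/prosubstrate reagent, pre-incubated 5 h, then given 23 nL of compound in DMSO. Incubation at 37 C for 40 h, with luminescence from viable-cell-reduced substrate read repeatedly from 0 h.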
For orientation: In qHTS, concentration-response curves come from the screen itself.

Experiment [4] is described as follows: A CellTox Green Cytotoxicity Assay to monitor cytotoxicity in HEK293 cells - 32 hour (AID 1224881). Further: nearly all actives have a fitted effect of over 40% in size. Further: potency means the concentration at half of the fitted maximal effect. The gist of the method: (§3)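 HEK293 cells, 600/well, were preincubated 5 hours and then exposed to compounds at 37 C for up to 40 hours. A cell-impermeant cyanine dye staining dead-cell DNA was read by fluorescence at 0, 8, 16, 24, 32 and 40 h time points.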
Experiment [5] can be described thus: A CellTox Green Cytotoxicity Assay to monitor cytotoxicity in HepG2 cells - 0 hour (AID 1224882). Further: nearly all actives have a fitted effect of over 35% in size. Further: potency means the concentration at half of the fitted maximal effect. The gist of the method:
as §1

A short description of experiment [6]: A CellTox Green Cytotoxicity Assay to monitor cytotoxicity in HepG2 cells - 32 hour (AID 1224883). Further: nearly all actives have a fitted effect of over 50% in size. Further: potency means the concentration at half of the fitted maximal effect. The method in brief:
as §1

The nature of experiment [7]: A CellTox Green Cytotoxicity Assay to monitor cytotoxicity in HEK293 cells - 8 hour (AID 1224884). Further: nearly all actives have a fitted effect of over 35% in size. Further: potency means the concentration at half of the fitted maximal effect. The gist of the method: as §3
Experiment [8] can be described thus: qHTS RealTime-Glo MT Cell Viability Assay in HepG2 cells - 16 hour (AID 1224885). Further: nearly all actives have a fitted effect of over 50% in size. The method in brief:
(§4)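 Cell number in HepG2 cultures estimated from NanoLuc luminescence generated by metabolic reduction of a prosubstrate by living cells. The homogeneous, nonlytic format allowed repeated reads at 0, 8, 16, 24, 32 and 40 h of compound exposure.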

The nature of experiment [9]: qHTS RealTime-Glo MT Cell Viability Assay in HEK293 cells - 24 hour (AID 1224886). Further: top concentration of the series differs between compounds; nearly all actives have a fitted effect of over 50% in size. The method in brief: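 Homogeneous bioluminescent viability format in HEK293 cells (600 cells/well). Following 5 h at 37 C/5% CO2, 23 nL compound was pintooled; the signal was measured repeatedly during 40 h incubation.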
Experiment [10] is described as follows: qHTS RealTime-Glo MT Cell Viability Assay in HEK293 cells - 8 hour (AID 1224887). Further: top concentration of the series differs between compounds; nearly all actives have a fitted effect of over 50% in size. The method in brief:
as §2

A short description of experiment [11]: A CellTox Green Cytotoxicity Assay to monitor cytotoxicity in HEK293 cells - 16 hour (AID 1224888). Further: nearly all actives have a fitted effect of over 35% in size. Further: potency means the concentration at half of the fitted maximal effect. The gist of the method:
as §3

Experiment [12] is described as follows: qHTS RealTime-Glo MT Cell Viability Assay in HepG2 cells - 0 hour (AID 1224889). Further: nearly all actives have a fitted effect of over 50% in size. Further: potency means the concentration at half of the fitted maximal effect. The method in brief:
as §4

Experiment [13] is described as follows: A CellTox Green Cytotoxicity Assay to monitor cytotoxicity in HepG2 cells - 8 hour (AID 1224890). Further: nearly all actives have a fitted effect of over 45% in size. Further: potency means the concentration at half of the fitted maximal effect. The gist of the method:
as §1

Experiment [14] can be described thus: qHTS assay to identify small molecule antagonists of the estrogen receptor alpha (ER-alpha) signaling pathway using the BG1 cell line in the presence of 0.1 nM 17-beta-estradiol - cell viability counter screen (AID 1259241). Further: nearly all actives have a fitted effect of over 40% in size. The method in brief:
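CellTiter-Fluor read (30 min, 37C) on ER-alpha/ERE-luc VM7Luc4E2 cells; 22 hr compound treatment; agonist 0.1 nM E2 final; same-well multiplex.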

Experiment [15] is described as follows: qHTS assay to identify small molecule antagonists of the androgen receptor (AR) signaling pathway using the MDA cell line in the presence of 0.5 nM R1881 - cell viability counter screen (AID 1259242). Further: nearly all actives have a fitted effect of over 45% in size. The method in brief: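 MDA-kb2 cells (MMTV-luciferase, AR/GR responsive) were treated with compounds plus 0.5 nM R1881 (final) for 16 hr at 37C, 0% CO2. Viability was then read in the same wells as live-cell protease fluorescence (CellTiter-Fluor, 30 min).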

Experiment [16] has as its target Estrogen receptor (Homo sapiens) (UniProt P03372). The experiment can be described thus: qHTS assay to identify small molecule antagonists of the estrogen receptor alpha (ER-alpha) signaling pathway using the BG1 cell line in the presence of 0.1 nM 17-beta-estradiol (AID 1259244). Further: nearly all actives have a fitted effect of over 50% in size. The method in brief:
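VM7Luc4E2 cells (endogenous full-length ER-alpha, 4×ERE-luciferase), kept 5 days in phenol red-free, charcoal-stripped FBS medium; 4,000 cells/well. Compounds added with 0.1 nM (final) 17beta-estradiol, 22 hr at 37C; luminescence read with ONE-Glo after 30 min.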

Experiment [17] is described as follows: qHTS assay to identify small molecule phospholipidosis (PLD) inducers (AID 1259344; active means well fitted curve in the direction sought with a large enough effect; an effect the other way counts as inactive or inconclusive). The method in brief: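 HepG2 cells grown on collagen I take up LipidTOX Red while exposed to compound for 24 h; after fixation they are imaged at 20x and pit metrics are extracted.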
Experiment [18] is described as follows: qHTS assay to identify small molecule HDAC inhibitors - cell viability counter screen (AID 1259365). The gist of the method:
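To flag cytotoxic hits, 1,500 wild-type HCT-116 cells per well, plated the day before, receive test compounds for 2hr at 37 C before CellTiter-Glo reagent and a luminescence read.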

The nature of experiment [19]: qHTS assay to identify small molecule HDAC inhibitors (AID 1259364). The gist of the method:
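Wild-type HCT-116 cells, plated overnight at 37 C, exposed to compounds 2 hr at 37 C; luminogenic HDAC-Glo substrate then added 30 min at room temperature. Luminescence reports relative endogenous class I/II HDAC activity.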
On the % scale 0 is the no-effect control and ±100 the full control effect.

Sequence of Estrogen receptor (Homo sapiens) (P03372 whole entry, looked up): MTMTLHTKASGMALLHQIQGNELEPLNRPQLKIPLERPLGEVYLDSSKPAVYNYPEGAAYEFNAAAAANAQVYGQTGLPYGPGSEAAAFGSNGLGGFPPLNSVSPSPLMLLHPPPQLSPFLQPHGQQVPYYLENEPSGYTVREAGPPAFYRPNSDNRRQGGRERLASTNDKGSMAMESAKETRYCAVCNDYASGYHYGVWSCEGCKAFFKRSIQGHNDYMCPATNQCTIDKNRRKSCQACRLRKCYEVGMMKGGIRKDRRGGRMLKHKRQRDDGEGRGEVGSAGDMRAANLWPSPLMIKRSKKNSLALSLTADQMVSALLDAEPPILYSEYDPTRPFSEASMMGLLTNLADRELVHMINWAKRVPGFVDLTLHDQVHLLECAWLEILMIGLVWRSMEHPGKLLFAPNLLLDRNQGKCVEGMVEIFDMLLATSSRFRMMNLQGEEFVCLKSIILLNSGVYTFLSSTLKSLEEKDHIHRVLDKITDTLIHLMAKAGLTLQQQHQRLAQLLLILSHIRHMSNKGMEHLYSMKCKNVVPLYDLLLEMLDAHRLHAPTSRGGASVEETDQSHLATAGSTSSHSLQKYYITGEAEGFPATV

Take `COC(=O)N/N=C/c1c[n+]([O-])c2ccccc2[n+]1[O-]`: the Potency in [1] was 23.9 µM (active); in experiment [2] it was 23.9 µM (active); in experiment [4] it was 21.3 µM (active); in experiment [5], 23.9 µM (active); in experiment [6], 23.9 µM (active); in experiment [7] it was 23.9 µM (active). In addition, the Potency was 21.3 µM (active) in experiment [11] and 26.8 µM (active) in experiment [13]. For the same molecule, the Potency result in experiment [3], in [12] and in experiment [17] was “inactive” each time. Further, the outcome in [8], in experiment [9], in experiment [10], in [14], in experiment [15] and in experiment [16] was inactive. Besides, the molecule was called inactive in [18].
Take `CC(C)(C)C(=O)NCCCC(=O)O`: the Potency result in experiment [1], in experiment [2], in experiment [3], in experiment [4], in [5] and in experiment [6] was “inactive” throughout. Also, the Potency result in [7], in experiment [11], in experiment [12], in experiment [13], in [17] and in experiment [19] was “inactive” each time. For the same molecule, the molecule was classed as inactive in [8], in experiment [9], in experiment [10], in [14], in experiment [15] and in experiment [16].
In the case of `C[C@@H]1NC(=O)[C@@H](N)CNC(=O)[C@H](C2CCNC(N)=N2)NC(=O)/C(=C/NC(N)=O)NC(=O)[C@H](CNC(=O)C[C@@H](N)CCCN)NC1=O` (some centres not stated), the cytotoxicity in [1] was -1.91% [at 0.29 µM]; in experiment [5], -4.92% [at 0.29 µM]. For the same molecule, the cytotoxicity increase in experiment [2] is -3.78% [at 0.29 µM]; in experiment [4] it was 19.4% [at 0.29 µM]; in [6], -3.17% [at 0.29 µM]; in experiment [7], 6.36% [at 0.29 µM]; in [13] it was -1.65% [at 0.29 µM]. The activity change, negative = cytotoxicity in experiment [3] was -3.01% [at 0.29 µM]; in [9] it was 0.653% [at 0.29 µM]; in experiment [10], 0.186% [at 0.29 µM]; in experiment [12] it was 5.25% [at 0.29 µM]; in experiment [14] it was 6.75% [at 0.349 µM]. The activity change, negative = cytotoxic in [8] is 5.82% [at 0.29 µM]. In addition, in [11], the activity change was 17.5% [at 0.29 µM, active compounds read high]. Also, the viability change, negative = cytotoxic in experiment [15] was 2.87% [at 0.349 µM]. Moreover, the activity change, negative = inhibition in [16] was 11.8% [at 0.349 µM]; in experiment [19] it was -0.0991% [at 0.349 µM]. Moreover, the Potency entry in experiment [17] is “inactive”.
Turning to `CCCCNCC`, the Potency result in experiment [1], in [2], in [3], in [4], in experiment [5] and in [6] was “inactive” each time. Also, the Potency entry in [7], in [11], in experiment [12] and in experiment [13] was “inactive” in each case. Moreover, the result in experiment [8], in [9], in experiment [10], in experiment [14], in experiment [15] and in [16] was inactive.
In the case of `CC(=O)OCC(=O)[C@@]1(O)CC[C@H]2[C@@H]3CCC4=CC(=O)C=C[C@]4(C)[C@H]3[C@@H](O)C[C@@]21C`, the Potency entry in experiment [1], in experiment [2], in experiment [4], in experiment [5], in experiment [6] and in experiment [7] was “inactive” throughout. The Potency result in experiment [11], in [13], in experiment [17] and in experiment [19] was “inactive” in each case. For the same molecule, the Potency in experiment [3] was 21.3 µM (active); in experiment [12] it was 10.7 µM (active). Moreover, the result in experiment [8], in experiment [9], in experiment [10], in [14], in experiment [15] and in experiment [16] was inactive. Further, in [18], the molecule was called inactive.
`COc1cc2nc(N3CCN(C(=O)C4CCCO4)CC3)nc(N)c2cc1OC` (configuration not stated): the Potency result in experiment [1], in [2], in experiment [3], in experiment [4], in [5] and in experiment [6] was “inactive” each time. Also, the Potency entry in experiment [7], in experiment [11], in [12], in experiment [13] and in experiment [17] was “inactive” in each case. In addition, the molecule was classed as inactive in experiment [8], in experiment [9], in experiment [10], in experiment [14], in [15] and in experiment [16]. Also, the call in experiment [18] was inactive.

These data come from PubChem BioAssay (Tox21).
